Measured values taken from PubChem BioAssay (NCATS).
“And” between values parts separate entries of the source, which are not always exact repeats. Identical values can stand only once. Records with an inconclusive call do not appear. The source made the active and inactive calls. Unless noted, calls come from the whole dose curve; as a rule, active = well fitted curve in the direction sought with a large enough effect; inconclusive = small, poorly fitted or top-dose-only effect, or another doubt; inactive = no such curve, though single readings can be large; an effect the other way counts as inactive or inconclusive.

Key:
[1] = S16 Schwann cell PMP22 intronic element firefly luciferase assay (AID 624032);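 note: series mostly up to about 58 µM; plate controls were DMSO for no effect and PTC124 positive control mean for full effect; nearly all actives have a fitted effect of over 30% in size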
Procedure, shortened: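 Luciferase reporter of PMP22 intronic-element expression in stably transfected S16 rat Schwann cells, read by ONE-Glo luminescence after 24 h compound exposure at 37 C. Activity scaled between DMSO (0%) and positive-control PTC124; concentration-effect curves quality-classified.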

[2] = S16 Schwann cell PMP22 intronic element beta-lactamase assay (AID 624044; calls by dose curve; note: nearly all actives have a fitted effect of over 15% in size; note: potency is the fitted concentration of half-maximal effect)
Procedure, shortened: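 Rat S16 Schwann cells with beta-Lac driven by a PMP22 intronic element, compound-treated 24 h at 37 °C. LiveBLAzer FRET B/G read: 460 nm normalized to potassium clavulanate vs DMSO; 535 nm FRET as viability; concentration-effect curves classified.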

[3] = qHTS of Nrf2 Activators: LOPAC Validation (AID 624149); note: 0% is about no effect
Procedure, shortened: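 ARE reporter activation measured in AREc32 firefly luciferase cells after 24 hr compound exposure; Steady-Glo luminescence.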

[4] = HTS Assay for Allosteric Antagonists of the Human D2 Dopamine Receptor: Hit Validation in HTRF (AID 624455); note: potency is the fitted concentration of half-maximal effect;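 note: stable D1 dopamine receptor cell line scored for blocking the D1 response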
Procedure, shortened: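 Signal from an HTRF read-out in D1-expressing stable cells gave hit activity as inhibition of the D1 response.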

[5] = target: Glutaminase kidney isoform, mitochondrial (Homo sapiens) (UniProt O94925); assay: qHTS for Inhibitors of Glutaminase (GLS): LOPAC Validation (AID 624146); note: nearly all actives have a fitted effect of over 60% in size; note: potency is the fitted concentration of half-maximal effect
Procedure, shortened: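 Assay buffer: 45 mM KH2PO4 pH 8.2, 0.02% Tween-20. hKGA acts on L-glutamine (1 mM solution added); product glutamate is reported by an oxidase/peroxidase Amplex Red coupling, with fluorescence taken at baseline and 30 min.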

[6] = qHTS of Trypanosoma Brucei Inhibitors: LOPAC Validation (AID 624147); note: 0% is about no effect
Procedure, shortened: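 Quantitative HTS: titrated library compounds versus trypanosomal pyruvate kinase in TEA buffer (pH 7.2) containing KCl, MgCl2, BSA and Tween-20. Reactions were initiated with ADP, 130 uM final. Kinase-Glo Plus luminescence was read after 45 min at RT.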

[7] = target: Glucagon-like peptide 1 receptor (Homo sapiens) (UniProt P43220); assay: qHTS of GLP-1 Receptor Agonists: LOPAC Validation (AID 624148);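 note: luminescence from a luciferase reporter switched on by cAMP; 0% is about no effect; higher luminescence signal means agonism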
Procedure, shortened: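 Agonism scored as increased luciferase luminescence driven by cAMP in HEK293 clones carrying GLP-1R. Cells settled 12 hours, received compound for 4-6 hr at 37 deg C, 5% CO2, and were read after 12 min detection reagent at RT.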

[8] = qHTS assay for small molecule agonists of the antioxidant response element (ARE) signaling pathway (AID 651741; active = well fitted activation curve with a large enough effect in the signal ratio; the % refers to the signal ratio; note: % of control where 0% means no effect)
Procedure, shortened: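 Seeding 2,000 ARE-bla HepG2 cells per well preceded a 5 h incubation at 37 C/5% CO2 and a 16 h compound exposure at 37 C. Beta-lactamase reporter activity was then quantified by fluorescence after 2 h with LiveBLAzer B/G FRET substrate.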

[9] = qHTS assay for small molecule activators of the nuclear factor-kappa B (NF-kB) signaling pathway (AID 651749; active = well fitted activation curve with a large enough effect in the signal ratio; the % refers to the signal ratio; note: series mostly up to about 77 µM; % of control where 0% means no effect); conditions: NF-kB-bla ME-180 cells, beta-lactamase FRET ratio, 16 h; active compounds read high
Procedure, shortened: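 Stably transfected ME-180 line; NF-kB response element upstream of beta-lactamase. Treatment: compound or DMSO, 16 hr. Detection: fluorescent FRET substrate.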

[10] = Cytotoxicity counterscreen for NFkB agonists and antagonists (AID 624476);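 note: cells exposed to compound for 48 hours; % is set by controls: 0 for no effect and ±100 for the full control effect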
[11] = qHTS Assay for Identification of Small Molecule Agonists for NFkB Signaling Pathway. (AID 624478);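 note: compounds tested together with TNF alpha at its EC50 of 10 pM; 0% is about no effect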
Procedure, shortened: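 Cells carrying an NFkB response element-driven beta-lactamase gene are co-treated with compound and 10 pM TNF alpha for 5 h, and reporter activity is then read as 460 and 530 nm fluorescence.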

[12] = qHTS assay for small molecule disruptors of the mitochondrial membrane potential - 5 hr assay (AID 651755; calls by dose curve; note: % is set by controls: 0 for no effect and ±100 for the full control effect; nearly all actives have a fitted effect of over 40% in size)
Procedure, shortened: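 HepG2, 2,000 cells/well, overnight attach; cpd or DMSO 5 hr, 37C/5% CO2; Mito-MPS 30 min 37C; fluor 490/535 + 540/590 nm.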

[13] = target: Tumor necrosis factor (Homo sapiens) (UniProt P01375); assay: qHTS assay to identify small molecules that stimulate Tumor Necrosis Factor-alpha (TNF-alpha) secretion (AID 651757; active = well fitted curve in the direction sought with a large enough effect in the signal ratio; the % refers to the signal ratio; note: 0% is about no effect)
Procedure, shortened: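 Secreted TNF-alpha from compound-treated THP-1 cells (17 hrs, 37 C) was quantified with a homogeneous time-resolved fluorescence antibody assay.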

Glutaminase kidney isoform, mitochondrial (Homo sapiens), sequence (O94925 whole entry, looked up, canonical isoform): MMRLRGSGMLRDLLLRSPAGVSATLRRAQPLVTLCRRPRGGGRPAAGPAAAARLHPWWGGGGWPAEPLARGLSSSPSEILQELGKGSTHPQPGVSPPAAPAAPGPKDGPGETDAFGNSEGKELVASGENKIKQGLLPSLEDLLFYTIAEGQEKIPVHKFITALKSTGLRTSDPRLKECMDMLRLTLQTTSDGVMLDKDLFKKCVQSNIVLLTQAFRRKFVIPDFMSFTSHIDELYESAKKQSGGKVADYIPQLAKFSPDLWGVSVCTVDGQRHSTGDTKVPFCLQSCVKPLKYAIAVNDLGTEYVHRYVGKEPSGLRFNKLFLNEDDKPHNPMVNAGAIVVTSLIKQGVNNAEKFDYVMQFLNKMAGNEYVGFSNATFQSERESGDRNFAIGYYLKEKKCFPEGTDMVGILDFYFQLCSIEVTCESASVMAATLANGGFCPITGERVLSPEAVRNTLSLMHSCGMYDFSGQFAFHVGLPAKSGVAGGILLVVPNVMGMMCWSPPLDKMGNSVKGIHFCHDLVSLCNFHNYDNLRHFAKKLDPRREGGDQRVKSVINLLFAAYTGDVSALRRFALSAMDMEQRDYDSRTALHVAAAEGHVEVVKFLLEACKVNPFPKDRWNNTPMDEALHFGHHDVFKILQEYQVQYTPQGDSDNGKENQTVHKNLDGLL
Glucagon-like peptide 1 receptor (Homo sapiens), sequence (P43220 whole entry, looked up): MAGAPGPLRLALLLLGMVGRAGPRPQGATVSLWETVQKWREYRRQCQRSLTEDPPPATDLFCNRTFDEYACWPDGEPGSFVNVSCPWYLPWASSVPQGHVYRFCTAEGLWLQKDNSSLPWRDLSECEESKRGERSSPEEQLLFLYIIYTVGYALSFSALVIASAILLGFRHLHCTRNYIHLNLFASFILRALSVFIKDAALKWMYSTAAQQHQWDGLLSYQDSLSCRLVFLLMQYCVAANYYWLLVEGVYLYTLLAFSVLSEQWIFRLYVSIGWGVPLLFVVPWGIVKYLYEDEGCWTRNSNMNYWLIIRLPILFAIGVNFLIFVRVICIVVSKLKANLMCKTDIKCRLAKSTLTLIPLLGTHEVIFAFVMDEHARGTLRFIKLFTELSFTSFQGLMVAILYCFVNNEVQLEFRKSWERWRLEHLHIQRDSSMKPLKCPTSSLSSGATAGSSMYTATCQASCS
Tumor necrosis factor (Homo sapiens), sequence (P01375 whole entry, looked up): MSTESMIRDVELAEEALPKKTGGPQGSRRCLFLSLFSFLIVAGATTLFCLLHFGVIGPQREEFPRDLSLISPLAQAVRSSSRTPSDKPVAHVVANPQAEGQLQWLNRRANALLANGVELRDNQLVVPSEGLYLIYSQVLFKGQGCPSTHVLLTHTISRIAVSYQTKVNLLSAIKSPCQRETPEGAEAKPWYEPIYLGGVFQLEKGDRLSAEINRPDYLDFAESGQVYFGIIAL

CC(CCc1ccc(O)cc1)NCCc1ccc(O)c(O)c1 (configuration not stated)
active: Potency [4] 3260 nM
inactive: Potency [1] | Potency [2] | outcome [3]

O=C(c1ccc(F)cc1)C1CCN(CCn2c(=O)[nH]c3ccccc3c2=O)CC1
inactive: Potency [1] | Potency [2] | Potency [5] | Potency [6] | Potency [7] | outcome [3] | Potency [4]

Cn1cnc2c1c(=O)[nH]c(=O)n2C
inactive: Potency [1] | Potency [2] | Potency [5] | Potency [7] | outcome [3] | Potency [4] | Potency [8] | activation [9] -2.65%

CCOC(=O)C(C)(C)Oc1ccc(Cl)cc1
inactive: Potency [1] | Potency [2] | Potency [5] | Potency [6] | Potency [7] | outcome [3] | Potency [4] | Potency [8] | activation [9] -3.61%

CC(C)NCC(O)COc1ccc(CCOCC2CC2)cc1 (configuration not stated)
inactive: Potency [1] | Potency [5] | Potency [6] | Potency [7] | outcome [3] | Potency [4]

CC(C)Cc1ccc(C(C)C(=O)O)cc1 (configuration not stated)
inactive: Potency [1] | Potency [5] | Potency [6] | Potency [7] | outcome [3] | Potency [4] | Potency [8] | activation [9] -1.23%

CC(=O)OCC(CCn1cnc2cnc(N)nc21)COC(C)=O
inactive: Potency [1]

CN(C)c1nc(N(C)C)nc(N(C)C)n1
inactive: Potency [1] | Potency [2] | Potency [5] | Potency [6] | Potency [7] | outcome [3] | Potency [4]

O=c1c(O)c(-c2ccc(O)c(O)c2)oc2cc(O)cc(O)c12
inactive: Potency [1] | Potency [2] | Potency [7] | Potency [4] | Potency [10] | outcome [11]

CC(C)(C)C(=O)Oc1ccc(S(=O)(=O)Nc2ccccc2C(=O)NCC(=O)O)cc1
inactive: Potency [1] | Potency [2]

N[C@@H](Cc1c[nH]c2ccc(O)cc12)C(=O)O
inactive: Potency [1] | Potency [2] | Potency [6] | Potency [7] | outcome [3] | Potency [4] | activation [9] 0.166% | Potency [12]
active: Potency [5] 1120 nM

COc1ccc2[nH]cc(CCNC(C)=O)c2c1
inactive: Potency [1] | Potency [5] | Potency [6] | Potency [7] | outcome [3] | Potency [4] | Potency [8] | activation [9] -0.27% and 0.655% and 0.179%

COC(=O)Nc1nc2ccc(C(=O)c3cccs3)cc2[nH]1
inactive: Potency [1] | Potency [5] | Potency [7] | outcome [3] | Potency [4]
active: Potency [2] 2240 nM

NCCc1cnc[nH]1
inactive: Potency [1] | Potency [2] | Potency [6] | Potency [7] | outcome [3] | Potency [4]

CN(CCOc1ccc(NS(C)(=O)=O)cc1)CCc1ccc(NS(C)(=O)=O)cc1
inactive: Potency [1]

NC(=O)OCC(COC(N)=O)c1ccccc1
inactive: Potency [1] | Potency [5] | Potency [6] | Potency [7] | outcome [3] | Potency [4]

Cc1cn([C@H]2C=C[C@@H](CO)O2)c(=O)[nH]c1=O
inactive: Potency [1] | Potency [5] | Potency [6] | Potency [7] | outcome [3] | Potency [4] | Potency [8] | outcome [13]
